Screening data: PubChem BioAssay, Broad Institute
aSyn 5UTR act: Activators via SNCA 5'UTR binding, MLPCN | activity score, % (tested at 7.5 µM), hits read low | alpha-synuclein 5'UTR reporter, activators screen | 7.1% of 300,000 active; in the data active = activity score below about -60%
Active calls of the source: *. Not all results are given here.

SMILES | aSyn 5UTR act
CCc1ccc(C(=O)/C=C/c2ccc([N+](=O)[O-])o2)cc1 | -151*
c1ccc(N2OCC3Cn4c(nc5ccccc54)C32)cc1 (stereo unspecified) | -64*
COc1ccc(-c2ccc(-c3nnc(-c4ccncc4)o3)cc2)cc1 | -115*
O=C(Nc1nc(-c2cc(F)ccc2F)cs1)C1=COCCO1 | -63*
CC1CCc2nc(NC(=O)c3ccco3)sc2C1 (stereo unspecified) | 88
Cc1ccc(SCc2cn3cc(Cl)ccc3n2)cc1 | -136*
COC(=O)c1ccc(C)c(NS(=O)(=O)c2ccc(OC)cc2)c1 | 82
O=C(NCc1ccc(F)cc1)Nc1cccc(Cl)c1 | -149*
Cc1ccc(NC(=O)c2ccc(=O)[nH]n2)cc1C | -102*
COc1ccc(NC(=O)/C=C/c2ccccc2)c([N+](=O)[O-])c1 | -176*
CCCOc1ncnc2c1sc1nc3c(cc12)COC(C)(C)C3 | -112*
Cc1ccc(CSc2nnc(SCC(=O)N/N=C/c3ccc(C(=O)O)cc3)s2)cc1 | 70
Cc1ccc(CC(=O)Nc2ncc([N+](=O)[O-])s2)cc1 | -136*
N#Cc1ccc(N2Cc3ccccc3C2=NC(=O)c2cccnc2Cl)cc1 | -106*
O=C(Nc1cnc2ccccc2c1)c1ccncc1 | -110*
Cc1coc(C)c1C(=O)Nc1ccc2ccccc2c1 | -162*
COc1ccccc1N1C(=O)C(Cl)=C(Nc2ccccc2O)C1=O | -127*
Cc1ccc(-c2ccc(SCC(=O)NCC3CCCO3)nn2)cc1 (stereo unspecified) | -85*
N=c1oc2cc(O)ccc2cc1C(=O)Nc1nc2ccccc2s1 | -188*
Cc1c(C(=O)Oc2cccc3ccccc23)cnn1-c1ccccc1 | -65*
NNC(=O)c1[nH]c2ccc(Cl)cc2c1-c1ccccc1 | 77
O=C(N=C1c2ccccc2CN1c1ccccc1)c1cccc([N+](=O)[O-])c1 | -123*
CN(C)CCCN(C(=O)c1cccs1)c1nc2cc3c(cc2s1)OCO3 | -158*
Cc1nc(-c2ccc(Cl)cc2)sc1C1(C)CC(c2cccnc2)=NO1 (stereo unspecified) | -122*
Cc1ccc(C2=N/C(=C\N3CCCCC3)C(=O)O2)cc1 | -105*
SMILES | aSyn 5UTR act
CN=C1S/C(=C\c2ccc(N3CCCC3)c(F)c2)C(=O)N1C | -139*
CCOC(=O)c1sc(Nc2cccc(Cl)c2)nc1C | -102*
N/C(=N\OC(=O)C1CCCCC1)c1ccc(Br)cc1 | -217*
COc1ccc(NC(=O)Nc2ccc3c(c2)CCC3)cc1 | -149*
CC(C)c1ccc(/C=N/N2CCN(c3ccccn3)CC2)cc1 | -122*
COCCOCCn1c(/C=C/c2ccccc2)nc2ccccc21 | -97*
CCn1c2ccccc2c2cc(NC(=O)CSc3nnc(-c4cccc(C)c4)o3)ccc21 | -63*
CCC1=[N+](CC(=O)c2ccc(C)cc2)CCn2c(C)ccc21 | -194*
O=C(Nc1ccc(Cl)c(Cl)c1)OCc1cccnc1 | -73*
Cc1cccc(N=Nc2ccc(O)c3ncccc23)c1 | 73
Cc1c(C)c2ccc(OCC(=O)Nc3ccccn3)c(C)c2oc1=O | 110
O=C1C2CC=C(Cl)CC2C(=O)N1CCc1ccccc1 (stereo unspecified) | -69*
Fc1ccc(N2CCN(c3cnc4ccccc4n3)CC2)cc1 | -251*
CCN(CC)C(=O)c1cc(-c2ccc3c(c2)OCO3)on1 | -132*
Cc1cccc(C)c1N=C1SC(CC(=O)Nc2c(C)cccc2C)C(=O)N1CCc1ccccn1 (stereo unspecified) | 67
COc1ccc2nc(NC3=NCCC3)sc2c1 | -179*
COc1ccc(S(=O)(=O)Nc2cc3c(C(C)=O)c(C)oc3c3ccccc23)cc1 | 82
COc1cccc(C(=O)O/N=C(\N)c2ccncc2)c1OC | -84*
Cc1ccc(C(CC(=O)c2ccco2)SCCO)cc1 (stereo unspecified) | -90*
O=C(Nc1ccc(OCC(F)(F)C(F)F)c(C(F)(F)F)c1)c1ccccc1 | -101*
CC(=O)Nc1ccc(NC(=O)Nc2ccccc2)cc1 | -70*
Cn1c(CSc2nc3ccccc3s2)nc2ccccc21 | -140*
CN(CCCC1CCCC1)C(=O)CCc1nnc(-c2ccccc2)o1 | -139*
CCN1CCN(c2ccc(NC(=O)c3ccco3)cc2Cl)CC1 | -112*
S=C(N/N=C/c1ccccc1Cl)Nc1ccccc1 | -106*
SMILES | aSyn 5UTR act
COc1cccc(C(=O)OCC(=O)c2c[nH]c3ccccc23)c1O | -105*
CC(C)(C)c1cc(C(=O)N/N=C/c2ccco2)n[nH]1 | -146*
COc1ccccc1C(=O)Nc1cc(-c2ccc(C)cc2)no1 | -178*
Cc1nc2oc3ccc(F)cc3c(=O)c2cc1C(=O)NC(C)(C)C | -76*
COc1ccc(/C=C(\C#N)C(=O)OC2CCOC2=O)cc1 (stereo unspecified) | -84*
CCc1ccc2oc(-c3cccc(NC(=O)c4cccnc4)c3)nc2c1 | -167*
Cc1cc(/C=C(\C#N)C(=O)NCc2ccco2)c(C)n1-c1cccnc1 | -100*
Cc1ccc(OCc2nc(-c3cccnc3)no2)cc1C | -125*
COc1ccc(C(=O)Nn2c(SCC(=O)N3CCC(C)CC3)nc3ccccc3c2=O)cc1 | 83
CCOc1ccccc1C1CC(=O)Nc2cc3c(cc21)OCO3 (stereo unspecified) | 66
COc1ccc2cc3cc(C(=O)NC(C)C)oc3nc2c1 | -142*
Cc1ccccc1NC(=O)c1ccc2c(c1)N(C)CCS2 | -103*
O=C(CSc1nnc2sc3ccccc3n12)c1ccco1 | -118*
CCOC(=O)C(C)Oc1cccc2c(=O)n(CC(=O)NCc3ccc(F)cc3)ccc12 (stereo unspecified) | 68
O=C(Nc1ccc(F)cc1)c1ccc(NC(=O)C2CCCO2)cc1 (stereo unspecified) | -128*
Clc1ccc2oc(-c3cccnc3)nc2c1 | -119*
C/C(CC(=O)Nc1ccccn1)=N\NC(=O)c1ccccc1O | 71
Nc1cc(-c2ccc(Br)cc2)[nH]n1 | -90*
COc1ccccc1C1C=C(c2ccccc2)Nc2nnnn21 (stereo unspecified) | -84*
CC(C)(C)Cc1nnc(NC(=O)c2ccc([N+](=O)[O-])cc2)s1 | -77*
CCCNC(=O)Cn1cnc2sc(C(=O)Nc3ccc4c(c3)OCO4)c(C)c2c1=O | -63*
CCOC(=O)c1c(NC(=O)CSc2nc3ccccc3o2)sc(C(C)=O)c1C | -63*
Fc1ccc(NC(=S)Nc2cccc3ccccc23)cc1 | -84*
COc1ccc(C2Nc3ccccc3C(=O)N2c2ccccc2)cc1CN1CCOCC1 (stereo unspecified) | -70*
O=C(Nc1ccccc1C(=O)Nc1ccc2c(c1)OCO2)c1ccco1 | -74*
SMILES | aSyn 5UTR act
Cc1oc2c(c1C(=O)N1CCC(C)CC1)C(=O)c1ccccc1C2=O | 83
Cn1c(/C=C/c2ccc(Cl)cc2)nc2ccccc2c1=O | -181*
Cc1nc2ccc(NC(=O)c3ccc(Br)o3)cc2s1 | -186*
COc1ccc(Cn2c(SCc3ccc(C)cc3)nc3cc(OC)c(OC)cc3c2=N)cc1Cl | 119
CC1(C)CCC(=O)N2CC[C@H]3C[C@H](OC(=O)Nc4ccc5c(c4)OCO5)C[C@@H]1[C@H]32 | -105*
COc1ccc(CN2C(=O)CS/C2=N/N=C/c2ccccc2)cc1 | -64*
CC(C)c1ccc(NC(=O)NN2CCOCC2)cc1 | -98*
O=C1CC(/C=C/c2ccncc2)=Nc2ccccc2N1 | -65*
COc1c(C)cccc1C(=O)Nc1ccc(CN2CCCCC2)cc1 | -101*
CCCC(O)(CCC)C(=O)NN(C(=O)CCl)c1ccccc1 | -69*
CCCN(CCC)CCNC(=O)c1cc2c(-c3ccccc3F)nn(C)c2s1 | -62*
COc1ccc(NC(=O)C2CCCN(c3ncccn3)C2)cc1 (stereo unspecified) | -75*
CC(=O)c1c(C)[nH]c(C(=O)OCc2ccccc2F)c1C | -101*
Cc1sc2c(c1C)CN(Cc1ccncc1)CN2C(=O)c1ccco1 | -93*
O=C(CSc1ccccc1)N1CCc2ccccc21 | -113*
Cc1ccc(Nc2ncccc2C(N)=O)cc1[N+](=O)[O-] | -201*
